Measured values from PubChem BioAssay AID624351 (Southern Research Specialized Biocontainment Screening …, 2012).
Out of some 2,400 compounds screened, about 1,400 (58%) were called active. The set was probably picked from earlier hits. The list shows a part of the results. Unmarked numbers belong to inactive results.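 Rule for the calls: active = inhibition of 30% or more at any tested dose; inconclusive = primary hits over the limit that were never retested; inactive = the rest.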

experiment: coupled detection enzyme interference, dose response, artefact control for MgcRacGAP inhibitor project, biochemical, coupled enzyme counter-screen (AID 624351); conditions: ADP Hunter coupled enzyme counter-screen, fluorescence, no MgcRacGAP; series mostly up to 80 µM;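 note: signal is the ADP detection kit reading of free GDP without any GAP enzyme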;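 for inhibition: 0% = median positive control wells and 100% = median negative control wells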

Structure (SMILES) | IC50 | inhibition
COc1cc(/C=C/C(=O)OCC(=O)N2CCN(C(=O)c3ccco3)CC2)ccc1O | 33.8 µM (active) | –
Cc1cccc(N2C(S)=C(C#N)C(=O)NC2c2cccs2)c1 (stereo not drawn) | inactive | –
COc1cc(/C=N\NC(=O)CNC(=O)C(c2ccccc2)c2ccccc2)ccc1O | 50.6 µM (active) | –
CN(C)/N=C/c1ccc(N2CCOCC2)cc1 | 60.4 µM (active) | –
COc1cc(/C=N/Nc2nc3ccccc3s2)ccc1O | 67.7 µM (active) | –
COc1ccc(N2CCN(CC(O)COC(c3ccc(F)cc3)c3ccc(F)cc3)CC2)cc1 (stereo not drawn) | inactive | –
O=c1[nH]c(/C=C\c2ccc(O)cc2)nc(O)c1[N+](=O)[O-] | 43.4 µM (active) | –
CCOc1cc(CN2CCN(C(=O)CC(C)C)CC2)ccc1OC | inactive | –
CN1C=CC=C/C1=C(\C#N)c1nc2ccccc2[nH]1 | 52.5 µM (active) | –
C=CCN(CC=C)C(=O)C1CCN(Cc2ccc(OCc3ccccc3)cc2)CC1 | inactive | –
CC(C)NCC(=O)Nc1c2c(nc3ccccc13)CCC2 | inactive | –
C=CCOC(=O)c1cc(-c2ccc(/C=C3\C(=O)NC(=O)C(C#N)=C3C)o2)ccc1Cl | inactive | –
COc1ccccc1OCC#CCn1ccnc1 | inactive | –
Cc1cccc(Nc2c(-c3ccc(O)cc3)nc3ncccn23)c1 | 31.7 µM (active) | –
COc1ccc(-c2cc3ccccc3n2CC(O)CN2CCCCC2)cc1 (stereo not drawn) | inactive | –
CCCC(=Nc1ccc(N)cc1)C1=C(O)C(C(=O)OC)C(C)(C)CC1=O (stereo not drawn) | 14.8 µM (active) | –
COc1ccc(CN2CCN(Cc3c[nH]c4ccccc34)CC2)c(OC)c1 | inactive | –
CCOc1cc(/C=C2\SC(N3CCCC(C)C3)=NC2=O)ccc1O (stereo not drawn) | 33.4 µM (active) | –
COc1nc(N)nc(NC(=O)c2cccs2)c1N=O | inactive | –
COc1ccc2nc3cc(Cl)ccc3c(Nc3ccc(O)c(CN4CCN(C)CC4)c3)c2c1 | 82 µM (active) | –
CCN(CC)c1ccc(/C=N/NC(=O)c2ccoc2C)cc1 | inactive | –
COc1ccc(CN2CCN(CCCCOc3ccc(Cl)cc3)CC2)c(OC)c1OC | inactive | –

Structure (SMILES) | IC50 | inhibition
CC(=O)N1CCN(c2ccc(NCc3cccs3)cc2)CC1 | 14.7 µM (active) | –
Cc1cc(C)c(OCCCCN2CCC(C)CC2)c(Br)c1 | inactive | –
CCOc1ccccc1CN1CCC(N2CCOCC2)CC1 | inactive | –
CN1C=CC(=CC=C2C=CC(=O)C=C2)C=C1 | 23.1 µM (active) | –
CN1CCCN(Cc2ccccc2C(F)(F)F)CC1 | inactive | –
CCOC(=O)C1=C(C)NC(=O)CC1c1cc2c(cc1[N+](=O)[O-])OCO2 (stereo not drawn) | 64.2 µM (active) | –
Cc1ccc(/C=C2/C(=O)c3ccc(C(=O)O)cc3C2=O)o1 | inactive | –
CC(OC(=O)CCN=C1NS(=O)(=O)c2ccccc21)C(=O)Nc1ccc(N(C)C)cc1 (stereo not drawn) | 50.9 µM (active) | –
CSc1ccc(CN2CCC(N3CC(C)OC(C)C3)CC2)cc1 (stereo not drawn) | inactive | –
CCN(CC)S(=O)(=O)c1cccc(C(=O)N/N=C/c2ccc(OC)c(O)c2)c1 | 81.2 µM (active) | –
O=C1OCC/C1=C\c1ccc(O)cc1 | 27.6 µM (active) | –
COC(=O)c1[nH]c2ccc(C)cc2c1NC(=O)Oc1ccccc1 | inactive | –
CCc1ccc2nc3sc(C(=O)O)cc3cc2c1 | inactive | –
CCCS(=O)(=O)N1CCN(CC2CC3C=CC2C3)CC1 (stereo not drawn) | inactive | –
COC(=O)c1cc(NCc2ccccc2F)ccc1N1CCOCC1 | inactive | –
Cc1ccc(OCCCCNC(C)(C)C)c([N+](=O)[O-])c1 | inactive | –
CN(C)c1ccc(NC(=O)COC(=O)CNC(=O)c2cccs2)cc1 | 55.7 µM (active) | –
CN1CCN(/N=C/c2nc(-c3ccccc3)n3ccccc23)CC1 | 35.6 µM (active) | –
Cc1sc2ncnc(Nc3ccc(O)cc3)c2c1C | 38.2 µM (active) | –
CCOc1ccc(C2NC(=O)C(C#N)=C(S)N2c2ccc(C)cc2)cc1OC (stereo not drawn) | inactive | –
Cc1ccc(O)c(N=Cc2cc(Cc3ccccc3)cc([N+](=O)[O-])c2O)c1 | – | -9.96% [at 20 µM]
O=C(c1cccc(F)c1)N1CCN(Cc2cccc(Br)c2)CC1 | inactive | –

Structure (SMILES) | IC50 | inhibition
CCOc1cc(/C=N/Nc2nc(=O)[nH]nc2C)ccc1O | 43.9 µM (active) | –
O=C1C(=C(I)I)c2ccccc2-c2ccccc21 | inactive | –
O=C(CNCC1CCCO1)Nc1ccc(N2CCCCCC2)cc1 (stereo not drawn) | inactive | –
COc1cc(/C=C2/SC(=S)N(c3c(C)n(C)n(-c4ccccc4)c3=O)C2=O)ccc1O | 48.2 µM (active) | –
N#CC1=C(N)NC(=S)C(C(N)=O)C1c1ccc([N+](=O)[O-])cc1 (stereo not drawn) | inactive | –
O=[N+]([O-])c1cccc(S(=O)(=O)N/N=C/c2ccc(O)cc2)c1 | 45.2 µM (active) | –
COc1ccc(NC2CCCN(C(=O)c3cccc(N(C)C)c3)C2)cc1 (stereo not drawn) | 74.8 µM (active) | –
CCOC(=O)CSc1nc(N)c(C(=O)Nc2ccc(N(C)C)cc2)s1 | 32.8 µM (active) | –
COc1cc(/C=N/NC(=S)NCCN2CCOCC2)ccc1O | 21.8 µM (active) | –
CC(C)C1=Nc2cccc3cccc(c23)N1 | 26.5 µM (active) | –
COc1ccc(-n2c(SCC(=O)C(C)(C)C)nc3c(sc(=S)n3-c3ccccc3)c2=O)c(OC)c1 | inactive | –
COc1cc(-c2nc3cnccn3c2Nc2ccc(C)cc2)ccc1O | 45.3 µM (active) | –
S=c1[nH]nc2sc3ccccc3n12 | 32.3 µM (active) | –
CC(=O)Nc1ccc(OC(=O)c2ccc(Br)c([N+](=O)[O-])c2)cc1 | inactive | –
COc1ccc(Br)cc1CNc1ccc(O)cc1 | 54 µM (active) | –
Cc1ccc(C2C=NN(c3ccccc3)C2=O)cc1 (stereo not drawn) | 78.2 µM (active) | –
C/C(=N\NC(=O)c1ccc(O)cc1)c1ccc2c(c1)Nc1ccccc1S2 | 41.1 µM (active) | –
O=C1CSC(=Nc2ccc(O)cc2)N1c1ccc(O)cc1 | 56.7 µM (active) | –
Cc1ccc(O)c(C=Nc2ccc3[nH]ncc3c2)c1 | 34.5 µM (active) | –
Clc1ccc(CNc2ccc(N3CCN(Cc4ccccc4)CC3)cc2)cc1 | 30.3 µM (active) | –
CN(C)c1nc(=NCc2cccs2)ss1 | inactive | –
Cc1ccc(NC(=O)C2=C(c3ccccc3)S(=O)(=O)CCS2(=O)=O)cc1 | inactive | –

Structure (SMILES) | IC50 | inhibition
COc1ccc2nc(C)cc(N/N=C/c3cccc(OC)c3O)c2c1 | inactive | –
Cc1cc(=O)[nH]c(N/N=C/c2ccc(O)c(O)c2)n1 | 20.9 µM (active) | –
Cc1nc2c(=O)[nH]c(=S)[nH]c2[nH]c1=O | inactive | –
O=C(Nc1ccc(N2CCCCC2)cc1)c1ccccc1 | inactive | –
O=C(CCl)NCCN1C(=O)S/C(=C\c2cccnc2)C1=O | inactive | –
Nc1ccc(Nc2ccccc2)c(Cl)c1 | 15.9 µM (active) | –
O=C1CCCCCN1Sc1ccccc1 | inactive | –
COc1cc2cc(-c3ccc(O)cc3O)nc(C)c2cc1OC | 45.1 µM (active) | –
CCC1=NN2C(=N)/C(=C\c3ccc(SCc4ccco4)o3)C(=O)N=C2S1 | inactive | –
COc1cc(/C=N/NC(=O)c2nc(-c3ccccc3)n(-c3ccccc3)n2)ccc1O | 41.9 µM (active) | –
NNc1cc([N+](=O)[O-])cc2c1C(=O)N(Cc1ccccc1)S2=O (stereo not drawn) | inactive | –
CN(C)c1ccc(N=C/C=C2/N(C)c3ccccc3C2(C)C)cc1 | 20.6 µM (active) | –
COc1cc(/C=C2\C(=O)N(C)C(=S)N2C)ccc1O | 30.2 µM (active) | –
Nc1cc([N+](=O)[O-])ccc1Nc1ccc(O)cc1 | 36.7 µM (active) | –
Cc1c(N=Nc2ccc(O)cc2)c(=O)n(-c2ccccc2)n1C | 19.5 µM (active) | –
COC1=C(Br)C(=O)c2nc(C)ccc2C1=O | inactive | –
COc1cc2oc(-c3ccc(O)cc3)cc(=O)c2c(OC)c1O | 21.9 µM (active) | –
O=C1C=CC2(C=C1)O[C@H](Cc1ccccc1)[C@@H](Cc1ccccc1)O2 | inactive | –
COc1ccc(NC2CCCN(C(=O)C3(C)CCCCC3)C2)cc1 (stereo not drawn) | 67.2 µM (active) | –
CN1C(=O)/C(=C/C=C2/CCCN2C)N(C)C1=S | 24.6 µM (active) | –
COc1ccc(C2NC(=O)C(C#N)=C(S)N2c2ccccc2)cc1OC (stereo not drawn) | inactive | –
CCN(CC)CCCNc1nc2ccccc2c2[nH]c3ccc(OC)cc3c12 | inactive | –

Structure (SMILES) | IC50 | inhibition
O=C(Nc1ccccn1)c1ccc2ccccc2c1O | 78.1 µM (active) | –
CCOc1cc(/C=N/NC(=O)CCc2n[nH]c(=O)[nH]c2=O)ccc1O | 55.6 µM (active) | –
CCOC(=O)c1sc(=S)[nH]c1C | 46 µM (active) | –
O=C(CNCc1ccc(Cl)cc1)Nc1ccc2c(c1)OCCO2 | inactive | –
CCOCCCNC(=O)/C(C#N)=C/c1ccc([N+](=O)[O-])o1 | inactive | –
COc1ccccc1CNCC(=O)Nc1ccc(N(C)C)cc1 | 63.3 µM (active) | –
O=C(Nc1ccccc1Cl)/C(Cl)=C(\Cl)S(=O)c1ccccc1 (stereo not drawn) | inactive | –
CC1=NN(c2ccccc2)C(=O)/C1=C/C=C/c1ccc(N(C)C)cc1 | inactive | –
CNc1c2cccc(C)c2nc2c(C(=O)NCCN(C)C)cccc12 | inactive | –
Nc1ccc(N=Nc2ccc(O)cc2)c(N)n1 | 10.2 µM (active) | –
Cc1cnc(C(=O)Oc2ccc(-c3ccccc3)cc2)cn1 | inactive | –
COc1ccc(N2CCCC2)c(NC(=O)c2ccc([N+](=O)[O-])o2)c1 | inactive | –
N#CC(C#N)=C1C=CC=CN1/C(=C\c1ccco1)C(=O)c1ccc(Cl)cc1 | inactive | –
O=S(=O)(O)c1ccc(O)c2cc(Nc3ccccc3)ccc12 | inactive | –
Cc1ccc(SCCN2CCN(Cc3ccccc3)CC2)cc1 | inactive | –
C=CCn1c(SCC(=O)c2ccc(O)c(O)c2)nnc1-c1cccc(OC)c1 | 68 µM (active) | –
Nc1ccc2c(c1)Nc1ccccc1CC2 | 37.8 µM (active) | –
O=C(CCn1cnc2ccccc21)N/N=C/c1ccc(O)cc1 | 57.4 µM (active) | –
O=C(c1cccnc1)N1CCN(Cc2cccc(Br)c2)CC1 | inactive | –
CN(C)c1ccc(/C=N\Nc2ccccn2)cc1 | 33.4 µM (active) | –
